# In PubChem BioAssay (EPA / NIEHS):
# Values joined by “and” are separate entries in the source; they are usually repeats but may differ in a detail not shown here. Identical values can stand only once. A structure can be active in one record and inactive in another. Active and inactive are the calls of the source. How the source made its calls: active means hit-call score of the fitted dose curve at least 0.9, where 1 is the maximum; inactive means score below 0.9.
# Read-out: CD40, CD40 (gene 958)
# Experiment: BSK_SAg_CD40: BioMAP Diversity Plus: SAg Assay for CD40 Biomarker Activity (AID 2283088)
# Settings: primary human HUVEC with PBMC; actives raise or lower the signal
# Outline: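 Endpoint derived by fitting increases or decreases versus DMSO controls. CD40 is detected by fluorescence ELISA in a human vascular co-culture of endothelium and PBMC at 24 h.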
SMILES,outcome,AC50
CCOC(=O)C(C)Oc1ccc(Oc2cnc3cc(Cl)ccc3n2)cc1 (centres undefined),inactive,–
C#C[C@]1(O)CC[C@H]2[C@@H]3CCC4=CC(=O)CC[C@@H]4[C@H]3CC[C@@]21CC,inactive,–
CC(C)(c1ccc(O)cc1)c1ccc(O)cc1,inactive,20.3 µM (active) and 5.31 µM (active)
COC(=O)c1ccccc1S(=O)(=O)NC(=O)Nc1nc(OC(F)F)cc(OC(F)F)n1,inactive,–
S=C(S)NCCNC(=S)S.[Mn+2].[S-]C([S-])=NCCN=C([S-])[S-].[Zn+2],inactive,–
CCC(O)=C1C(=O)CC(C(=O)O)CC1=O (centres undefined),inactive,–
CCCCCOC(=O)COc1cc(N2C(=O)C3=C(CCCC3)C2=O)c(F)cc1Cl,–,20 µM (active)
CCOC(=O)c1ccc(O)cc1,inactive,–
CCCCC(CC)COC(=O)c1ccccc1C(=O)O (centres undefined),inactive,–
CCOC(=O)NCCOc1ccc(Oc2ccccc2)cc1,–,14.5 µM (active)
CCC(C)OC(=O)N1CCCCC1CCO (centres undefined),inactive,–
CCNc1nc(N)nc(Cl)n1,inactive,–
COC(=O)c1ccccc1C(=O)O,–,6.97 µM (active)
COC(=O)c1cccc(C)c1S(=O)(=O)NC(=O)Nc1nc(OCC(F)(F)F)nc(N(C)C)n1,inactive,–
O=C(O)C1(C(=O)Nc2ccc(Cl)cc2Cl)CC1,inactive,–
Oc1ccc(C(c2ccc(O)cc2)C(Cl)(Cl)Cl)cc1,–,24.4 µM (active)
N[C@@H](Cc1cc(I)c(Oc2ccc(O)c(I)c2)c(I)c1)C(=O)O,inactive,–
COc1c(Cl)ccc(Cl)c1C(=O)O,inactive,–
CC(C)CCCCCCc1ccc(O)cc1,–,8.59 µM (active)
N#CSCSc1nc2ccccc2s1,–,5.42 µM (active) and 6.26 µM (active)
CCN(Cc1c(F)cccc1Cl)c1c([N+](=O)[O-])cc(C(F)(F)F)cc1[N+](=O)[O-],inactive,–
O=C(O)c1ccccc1,inactive,–
Cc1nn(C)c(Oc2ccccc2)c1C=NOCc1ccc(C(=O)OC(C)(C)C)cc1,–,6.66 µM (active)
C[C@]12C[C@H](O)[C@H]3[C@@H](CCC4=CC(=O)CC[C@@]43C)[C@@H]1CC[C@@H]2C(=O)CO,inactive,–
CC(=O)[C@H]1CC[C@H]2[C@@H]3CCC4=CC(=O)CC[C@]4(C)[C@H]3CC[C@]12C,–,20 µM (active)
O=C(c1ccccc1)C1CCCCC1,inactive,–
CCCN(CCC)C(=O)SCC,inactive,–
CCCOC(=O)c1ccc(C(=O)OCCC)nc1,–,3.09 µM (active)
CCCOC(=O)NCCCN(C)C,inactive,–

# Read-out: CD69, CD69 (gene 969)
# Experiment: BSK_SAg_CD69: BioMAP Diversity Plus: SAg Assay for CD69 Biomarker Activity (AID 2283089);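 on AC50: cell surface CD69 protein quantified by ELISA with fluorescence detection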
# Settings: primary human HUVEC with PBMC; actives raise or lower the signal
# Outline: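 Primary human vascular co-culture (umbilical vein endothelium with peripheral blood mononuclear cells) exposed to test chemical for 24 h. CD69 levels quantified by fluorescence ELISA; DMSO served as negative control for bidirectional fitting.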
SMILES,outcome,AC50
CCOC(=O)C(C)Oc1ccc(Oc2cnc3cc(Cl)ccc3n2)cc1 (centres undefined),inactive,–
C#C[C@]1(O)CC[C@H]2[C@@H]3CCC4=CC(=O)CC[C@@H]4[C@H]3CC[C@@]21CC,inactive,–
CC(C)(c1ccc(O)cc1)c1ccc(O)cc1,inactive,–
COC(=O)c1ccccc1S(=O)(=O)NC(=O)Nc1nc(OC(F)F)cc(OC(F)F)n1,inactive,–
S=C(S)NCCNC(=S)S.[Mn+2].[S-]C([S-])=NCCN=C([S-])[S-].[Zn+2],inactive,–
CCC(O)=C1C(=O)CC(C(=O)O)CC1=O (centres undefined),inactive,–
CCCCCOC(=O)COc1cc(N2C(=O)C3=C(CCCC3)C2=O)c(F)cc1Cl,inactive,–
CCOC(=O)c1ccc(O)cc1,inactive,–
CCCCC(CC)COC(=O)c1ccccc1C(=O)O (centres undefined),inactive,–
CCOC(=O)NCCOc1ccc(Oc2ccccc2)cc1,–,25.3 µM (active)
CCC(C)OC(=O)N1CCCCC1CCO (centres undefined),inactive,–
CCNc1nc(N)nc(Cl)n1,inactive,–
COC(=O)c1ccccc1C(=O)O,inactive,–
COC(=O)c1cccc(C)c1S(=O)(=O)NC(=O)Nc1nc(OCC(F)(F)F)nc(N(C)C)n1,inactive,–
O=C(O)C1(C(=O)Nc2ccc(Cl)cc2Cl)CC1,–,9.21 µM (active)
Oc1ccc(C(c2ccc(O)cc2)C(Cl)(Cl)Cl)cc1,–,20 µM (active)
N[C@@H](Cc1cc(I)c(Oc2ccc(O)c(I)c2)c(I)c1)C(=O)O,inactive,–
COc1c(Cl)ccc(Cl)c1C(=O)O,inactive,–
CC(C)CCCCCCc1ccc(O)cc1,–,10.7 µM (active)
N#CSCSc1nc2ccccc2s1,–,3.12 µM (active) and 6.36 µM (active)
CCN(Cc1c(F)cccc1Cl)c1c([N+](=O)[O-])cc(C(F)(F)F)cc1[N+](=O)[O-],inactive,–
O=C(O)c1ccccc1,inactive,–
Cc1nn(C)c(Oc2ccccc2)c1C=NOCc1ccc(C(=O)OC(C)(C)C)cc1,–,4.1 µM (active)
C[C@]12C[C@H](O)[C@H]3[C@@H](CCC4=CC(=O)CC[C@@]43C)[C@@H]1CC[C@@H]2C(=O)CO,inactive,–
CCCCC(CC)CN1C(=O)C2C3C=CC(C3)C2C1=O (centres undefined),–,20 µM (active)
O=C(c1ccccc1)C1CCCCC1,inactive,–
CCCN(CCC)C(=O)SCC,inactive,–
CCCOC(=O)c1ccc(C(=O)OCCC)nc1,inactive,–
CCCOC(=O)NCCCN(C)C,inactive,–
